Laboratory results from publication PMC12864922, “TDP-43 directly inhibits mRNA accumulation in neurites through modulation of mRNA stability”.
Residue numbers refer to the chain shown, from its start. The full ranking holds about 9,900 sequences; the median of “r (bound/input frequency ratio)” is about 0.7, and the highest 2% start at about 6.5. Only a selection was taken, and the highest values are over-represented in it overall.

B1: ENSMUSG00000032194.180|Kank2|82:88;185:189 (ssRNA)
RNA: GGGAGUUCUACAGUCCGACGAUCGCUUCGAUAUCCGCAUGCUAUGGCCUCAGAGCACUCCCAGAACUAGCUUAAAGUGACAGGCUUUGCUGAAAUCCAAAGGGACAAAAGAGUAGUUUUAUGUUACACACAUUGUUUUUAAUGCCCUGGAGCUCCUGCUGGUGACAGGAGAGACAGACAGGCUGCACCUUUCUCUAACUGGGGUUCCUUUCUGGCCCCAGGAUCUCACACACGUUCGUGGGGGGAUUUUGUUGUUGUUUCUUUGUUUCUUUUCUUCAUAAAGAAGAAAAAGGAAACAACUUCUCUCUUGCGGUCGCACUAGUGUGGAAUUCUCGGGUGUCAAGG
B2: ENSMUSG00000061578.618|Ksr2 (ssRNA)
RNA: GGGAGUUCUACAGUCCGACGAUCGCUUCGAUAUCCGCAUGCUAGUGGCUUGCCUGGCUGGCCUGUGAUAUAGUGGACUGUCUUAGUGAUCGGACUUCAGGGAGCAACCUAUAGGAAAUGCAAAGGCUUAGAGGGGACGGACAGCUCCCUGACCCUGGAUGGCCAGGAAUGGUGCUAGCUAGGGUGUGAGCCAAGCCCUUGAGGCUACUGUGAGUUAUGAGAUGUGUCCAACCCUCAGCCCACAGACUGCAUAUGCCCCAGGACAGCUGUGAAGGUGACCCAAUACAAAAUCGUAAACUAACUUCUCUUGCGGUCGCACUAGUGUGGAAUUCUCGGGUGUCAAGG
B3: ENSMUSG00000061578.593|Ksr2 (ssRNA)
RNA: GGGAGUUCUACAGUCCGACGAUCGCUUCGAUAUCCGCAUGCUAUCUGGGAUAAAAAAAAAAAGUCAAAAGAAAUAAAAUAUGAUUCAGGCAAAUUCAAUGCAACUCAAAAUUUCCACCAAUCCCAUAUUGUCCCUAGCAAUGACAAAAUUAUUUGCAAGACAGACCCUGUGACCUGUAGAGGCAAAAUAUAUGGUGGCUUGCCUGGCUGGCCUGUGAUAUAGUGGACUGUCUUAGUGAUCGGACUUCAGGGAGCAACCUAUAGGAAAUGCAAAGGCUUAGAGGGGACGGACAGCUCCCUGACCCUCUUGCGGUCGCACUAGUGUGGAAUUCUCGGGUGUCAAGG
B4: ENSMUSG00000061578.1182|Ksr2 (ssRNA)
RNA: GGGAGUUCUACAGUCCGACGAUCGCUUCGAUAUCCGCAUGCUAUGUCCUCGGGUGUCUCUGCUGUAUAUAGGCCAGUCACAAGCCCUUCUAAAAGCCUGCUCUUGUCUGCUUUUGUUUCUCCACCAUGCCCCCUGCCACCUCUUCUGACAGUGCUCAGAUUUAUCAGCCACCUGACCCACAGACCCAUAUGGACACACUAGAAAGCCCAUCCUAGGUCUUUCCAUGGUCUCUCACACCCCUGUCCCCGUCCCCUCCACCCCCCGGCAGCAUGCUUCACUCUAUGAAUGAGCCGCUGGGAUAUUCUCUUGCGGUCGCACUAGUGUGGAAUUCUCGGGUGUCAAGG
B5: ENSMUSG00000061578.1469|Ksr2 (ssRNA)
RNA: GGGAGUUCUACAGUCCGACGAUCGCUUCGAUAUCCGCAUGCUAUGGAUGGGUGAAUGGAUGGAUAGGUAUGUGAAUAAAUGGAUGGAUGGAUGGAUUGAUUUGUGAAUGAAUGGAUGAAUGGAUGGGUAGGUGGGUGGAUGCAUAGGCAAGUAGAUGAAUGAAUAUGUGGGUAGAAGGGUGAGUGGGUGGAUGAAUGGAUGGAUAGGUUGGUAGGUUAAUGUAUUCGUGGAUGGGUGAAUGGAUGGAUGGAUAGAUAGAUGGGAAGGUGGAUGGACAGAUGGAUGGAUGGAUAGAUAGAUGGACUCUUGCGGUCGCACUAGUGUGGAAUUCUCGGGUGUCAAGG
B6: ENSMUSG00000061578.1472|Ksr2|6:10 (ssRNA)
RNA: GGGAGUUCUACAGUCCGACGAUCGCUUCGAUAUCCGCAUGCUAGAUAGCAUACUGAAUAAAUGGAUGGAUGGAUGGAUUGAUUUGUGAAUGAAUGGAUGAAUGGAUGGGUAGGUGGGUGGAUGCAUAGGCAAGUAGAUGAAUGAAUAUGUGGGUAGAAGGGUGAGUGGGUGGAUGAAUGGAUGGAUAGGUUGGUAGGUUAAUGUAUUCGUGGAUGGGUGAAUGGAUGGAUGGAUAGAUAGAUGGGAAGGUGGAUGGACAGAUGGAUGGAUGGAUAGAUAGAUGGACAGGUGGUUGGUGGAUAACUCUUGCGGUCGCACUAGUGUGGAAUUCUCGGGUGUCAAGG
B7: ENSMUSG00000061578.1469|Ksr2|24:28 (ssRNA)
RNA: B5 RNA with G67C, U68A, A69U, U70A, G71C
B8: ENSMUSG00000061578.1468|Ksr2|30:34 (ssRNA)
RNA: GGGAGUUCUACAGUCCGACGAUCGCUUCGAUAUCCGCAUGCUAGAUGAAUGGAUGGGUGAAUGGAUGGAUAGCAUACUGAAUAAAUGGAUGGAUGGAUGGAUUGAUUUGUGAAUGAAUGGAUGAAUGGAUGGGUAGGUGGGUGGAUGCAUAGGCAAGUAGAUGAAUGAAUAUGUGGGUAGAAGGGUGAGUGGGUGGAUGAAUGGAUGGAUAGGUUGGUAGGUUAAUGUAUUCGUGGAUGGGUGAAUGGAUGGAUGGAUAGAUAGAUGGGAAGGUGGAUGGACAGAUGGAUGGAUGGAUAGAUACUCUUGCGGUCGCACUAGUGUGGAAUUCUCGGGUGUCAAGG
B9: ENSMUSG00000061578.1467|Ksr2|36:40 (ssRNA)
RNA: GGGAGUUCUACAGUCCGACGAUCGCUUCGAUAUCCGCAUGCUAUGAAUGGAUGAAUGGAUGGGUGAAUGGAUGGAUAGCAUACUGAAUAAAUGGAUGGAUGGAUGGAUUGAUUUGUGAAUGAAUGGAUGAAUGGAUGGGUAGGUGGGUGGAUGCAUAGGCAAGUAGAUGAAUGAAUAUGUGGGUAGAAGGGUGAGUGGGUGGAUGAAUGGAUGGAUAGGUUGGUAGGUUAAUGUAUUCGUGGAUGGGUGAAUGGAUGGAUGGAUAGAUAGAUGGGAAGGUGGAUGGACAGAUGGAUGGAUGGACUCUUGCGGUCGCACUAGUGUGGAAUUCUCGGGUGUCAAGG
B10: ENSMUSG00000061578.1463|Ksr2|60:64 (ssRNA)
RNA: GGGAGUUCUACAGUCCGACGAUCGCUUCGAUAUCCGCAUGCUAUAGGUGGGUAGAUAGGUAUAUGAAUGAAUGGAUGAAUGGAUGGGUGAAUGGAUGGAUAGCAUACUGAAUAAAUGGAUGGAUGGAUGGAUUGAUUUGUGAAUGAAUGGAUGAAUGGAUGGGUAGGUGGGUGGAUGCAUAGGCAAGUAGAUGAAUGAAUAUGUGGGUAGAAGGGUGAGUGGGUGGAUGAAUGGAUGGAUAGGUUGGUAGGUUAAUGUAUUCGUGGAUGGGUGAAUGGAUGGAUGGAUAGAUAGAUGGGAAGGCUCUUGCGGUCGCACUAGUGUGGAAUUCUCGGGUGUCAAGG
B11: ENSMUSG00000061578.1466|Ksr2|42:46 (ssRNA)
RNA: GGGAGUUCUACAGUCCGACGAUCGCUUCGAUAUCCGCAUGCUAUAUGAAUGAAUGGAUGAAUGGAUGGGUGAAUGGAUGGAUAGCAUACUGAAUAAAUGGAUGGAUGGAUGGAUUGAUUUGUGAAUGAAUGGAUGAAUGGAUGGGUAGGUGGGUGGAUGCAUAGGCAAGUAGAUGAAUGAAUAUGUGGGUAGAAGGGUGAGUGGGUGGAUGAAUGGAUGGAUAGGUUGGUAGGUUAAUGUAUUCGUGGAUGGGUGAAUGGAUGGAUGGAUAGAUAGAUGGGAAGGUGGAUGGACAGAUGGAUGCUCUUGCGGUCGCACUAGUGUGGAAUUCUCGGGUGUCAAGG
B12: ENSMUSG00000061578.1465|Ksr2|48:52 (ssRNA)
RNA: GGGAGUUCUACAGUCCGACGAUCGCUUCGAUAUCCGCAUGCUAUAGGUAUAUGAAUGAAUGGAUGAAUGGAUGGGUGAAUGGAUGGAUAGCAUACUGAAUAAAUGGAUGGAUGGAUGGAUUGAUUUGUGAAUGAAUGGAUGAAUGGAUGGGUAGGUGGGUGGAUGCAUAGGCAAGUAGAUGAAUGAAUAUGUGGGUAGAAGGGUGAGUGGGUGGAUGAAUGGAUGGAUAGGUUGGUAGGUUAAUGUAUUCGUGGAUGGGUGAAUGGAUGGAUGGAUAGAUAGAUGGGAAGGUGGAUGGACAGACUCUUGCGGUCGCACUAGUGUGGAAUUCUCGGGUGUCAAGG

molecular target: TDP-43 (Homo sapiens, UniProt Q13148 1-414); experiment: RNA Bind-n-Seq with designed 260-mer pool; 25 mM Tris-HCl, 150 mM KCl, 3 mM MgCl2, BSA (printed 500 mg/mL), 20 units/mL SUPERase IN; pH not stated; 500 nM RNA pool, 1 h, 4 C; TDP-43 5, 50, 500 nM; high values mean tight binding; conditions: protein: recombinant; tags: SBP (GST cleaved off with PreScission; pGEX-GST-SBP)
Summary of the method: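 For each oligo, R gives binding as its mapped-read-normalized abundance after pulldown divided by its abundance in input. Bead-captured SBP-tagged TDP-43 (5, 50 or 500 nM) was incubated with 500 nM of an in vitro-transcribed 260-nt 3′ UTR oligo pool for 1 h at 4 °C in 25 mM Tris-HCl, 150 mM KCl, 3 mM MgCl2, BSA and SUPERase IN on streptavidin beads. Washed, biotin-eluted RNA was reverse transcribed, PCR-amplified and sequenced.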

Sequence of TDP-43 (Q13148 whole entry): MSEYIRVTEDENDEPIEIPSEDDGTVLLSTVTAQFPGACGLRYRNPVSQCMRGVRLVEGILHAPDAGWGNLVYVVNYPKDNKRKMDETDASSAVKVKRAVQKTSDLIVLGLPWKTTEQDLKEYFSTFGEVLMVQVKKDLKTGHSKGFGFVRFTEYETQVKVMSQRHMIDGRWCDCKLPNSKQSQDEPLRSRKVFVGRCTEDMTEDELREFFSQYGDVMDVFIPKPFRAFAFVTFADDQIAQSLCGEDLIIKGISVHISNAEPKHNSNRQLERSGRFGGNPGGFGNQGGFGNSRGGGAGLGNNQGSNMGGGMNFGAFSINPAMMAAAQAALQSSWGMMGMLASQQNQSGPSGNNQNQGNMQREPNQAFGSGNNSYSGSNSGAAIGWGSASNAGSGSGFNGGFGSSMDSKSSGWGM

Binder | binding signal
B1 | 0.125 R (bound/input frequency ratio)
B2 | 0.616 R (bound/input frequency ratio)
B3 | 0.762 R (bound/input frequency ratio)
B4 | 0.904 R (bound/input frequency ratio)
B5 | 5.88 R (bound/input frequency ratio)
B6 | 5.45 R (bound/input frequency ratio)
B7 | 12.1 R (bound/input frequency ratio)
B8 | 8.93 R (bound/input frequency ratio)
B9 | 6.51 R (bound/input frequency ratio)
B10 | 4.6 R (bound/input frequency ratio)
B11 | 6.95 R (bound/input frequency ratio)
B12 | 5.93 R (bound/input frequency ratio)
